# According to PubChem BioAssay:
# Active and inactive are the calls of the source.
# What was measured:
# [1] = system: PRMT1 (protein arginine N-methyltransferase 1); assay: PRMT1 binders on small-molecule microarrays, primary screen, biochemical, small-molecule microarray, 635 nm fluorescence (AID 1088); details: small-molecule microarray binding, higher = more signal;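 also: binding of Prmt1 protein to compounds spotted on small-molecule microarray slides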
# [2] = yeast growth modulation, basal conditions, primary screen, YJM789 clinical isolate, OD600, 24 h (AID 1089);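 also: growth of clinical yeast isolate S. cerevisiae YJM 789 seeded 1000 cells per well; test concentration not given here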; details: S. cerevisiae YJM789 growth, higher = more signal, called active from +8 up or from −8 down
# [3] = fission yeast growth modulation, primary screen, strain 972, OD600, 24 h, no modulator (AID 1090);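 also: basal condition with compound alone and no growth modifier present; test concentration not given here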; details: S. pombe 972 growth, higher = more signal, called active from +8 up or from −8 down
# [4] = S. cerevisiae growth modulation with rapamycin, primary screen, strain BY4716, OD600, 96 h (AID 1091); details: higher = more signal, called active from +8 up or from −8 down; also: test concentration not given here
# [5] = target: Torsin-1A-interacting protein 2 (Homo sapiens) (UniProt Q8NFQ8); assay: LULL1 binders on small-molecule microarray, primary screen, cell lysate, human LULL1 lysate, 635/667 nm fluorescence (AID 1092); details: hLULL1 lysate binding, 635 nm fluorescence, higher = more signal;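 also: probe is lysate of COS7 cells overexpressing human LULL1; score merges per-feature 667 nm fluorescence with signal-to-noise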
# [6] = E. coli growth modulation, two-sided OD650, primary screen, E. coli filamentation project, strain DRC41, 24 h (AID 1093); details: OD650, 24 h, higher = more signal, called active from +8 up or from −8 down;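 also: MC1000 strain lacking acrAB efflux and sulA so SOS filamentation is blocked; test concentration not given here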
# [7] = small-molecule microarray binders of probe aLefty2, primary screen, biochemical, biotinylated probe, 635/667 nm fluorescence (AID 1094); details: higher = more signal;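 also: score merges spot fluorescence near 667 nm with spot signal-to-noise ratio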
# [8] = system: Noggin (protein binding on small-molecule microarray); assay: Noggin binders on small-molecule microarray, primary screen, biochemical, 635/667 nm fluorescence (AID 1095); details: 635 nm fluorescence, higher = more signal;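 also: score merges 667 nm feature fluorescence with signal to noise over triplicate slides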
# [9] = target: Neurogenic locus notch homolog protein 3 (Homo sapiens) (UniProt Q9UM47); assay: NOTCH3 binders on small-molecule microarray, primary screen, biochemical, 635/667 nm fluorescence (AID 1096); details: NOTCH3 binding, 635 nm fluorescence, higher = more signal
# [10] = small-molecule microarray binders of probe aEGFR, primary screen, biochemical, biotinylated probe, 635/667 nm fluorescence (AID 1097); details: higher = more signal;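 also: probe is a biotinylated anti-EGFR antibody binding compounds printed on slides; score combines fluorescence near 667 nm and signal to noise of each spot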
# [11] = system: Plasmodium falciparum Sir2 (PF13_0152, Sir2A); assay: pfSir2 binders on small-molecule microarrays, primary screen, biochemical, small-molecule microarray, 635 nm fluorescence (AID 1098); details: small-molecule microarray binding, fluorescence 635 nm; higher = more signal;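 also: score merges spot fluorescence intensity with its signal-to-noise ratio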
# [12] = small-molecule microarray binders of probe aDKK1, primary screen, biochemical, biotinylated probe, 635/667 nm fluorescence (AID 1099); details: higher = more signal;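 also: score merges 667nm spot fluorescence with signal to noise across triplicate slides; reference of the scale not given here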
# [13] = small-molecule microarray binders of probe aCHRDL2, primary screen, biochemical, biotinylated probe, 635/667 nm fluorescence (AID 1100); details: higher = more signal
# [14] = splicing luciferase reporter signal modulators, primary screen, spliceosome inhibition project, cell-based, HEK293, splice +/- reporter (AID 1101); details: luminescence, 24 h, higher = more signal, called active from +8 up or from −8 down;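 also: HEK293 cells carrying a splicing-competent luciferase reporter gene; test concentration not given here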
# [15] = target: Fibroblast growth factor 10 (Homo sapiens) (UniProt O15520); assay: FGF10 binders on small-molecule microarrays, primary screen, biochemical, small-molecule microarray, 635 nm fluorescence (AID 1102); details: FGF10 binding, fluorescence 635 nm, higher = more signal
# [16] = system: glycogen synthase kinase-3 (GSK3A per assay name; protocol says GSK3B); assay: GSK3 binders on small-molecule microarrays, primary screen, biochemical, small-molecule microarray, 635 nm fluorescence, GSK3A (AID 1103); details: small-molecule microarray binding, fluorescence 635 nm; higher = more signal; also: the record names both GSK3A and GSK3B
# [17] = target: Epidermal growth factor receptor (Homo sapiens) (UniProt P00533); assay: EGFR binders on small-molecule microarrays, primary screen, biochemical, small-molecule microarray, 635 nm fluorescence (AID 1104); details: EGFR binding, higher = more signal;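 also: score merges 667 nm emission intensity with spot signal to noise over triplicate slides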
# [18] = target: Follistatin-related protein 3 (Homo sapiens) (UniProt O95633); assay: FSTL3 binders on small-molecule microarrays, primary screen, biochemical, small-molecule microarray, 635 nm fluorescence (AID 1105); details: FSTL3 binding, higher = more signal;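 also: score merges emission near 667 nm and signal to noise per printed spot across three slides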
# [19] = target: Dickkopf-related protein 1 (Homo sapiens) (UniProt O94907); assay: DKK1 binders on small-molecule microarrays, primary screen, biochemical, small-molecule microarray, 635 nm fluorescence scan (AID 1106); details: DKK1 binding, higher = more signal;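 also: score merges emission near 667 nm with signal to noise over three replicate slides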
# [20] = system: Inhibin beta A chain (activin A); assay: INHBA (activin A) binders on microarrays, primary screen, biochemical, small-molecule microarray, 635 nm fluorescence scan (AID 1107); details: small-molecule microarray binding, higher = more signal;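 also: mouse activin A protein probed at 4.33 µg/mL on printed slides; score merges bound-protein fluorescence near 667 nm with spot signal-to-noise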
# Neurogenic locus notch homolog protein 3 (Homo sapiens), sequence (Q9UM47 whole entry, looked up): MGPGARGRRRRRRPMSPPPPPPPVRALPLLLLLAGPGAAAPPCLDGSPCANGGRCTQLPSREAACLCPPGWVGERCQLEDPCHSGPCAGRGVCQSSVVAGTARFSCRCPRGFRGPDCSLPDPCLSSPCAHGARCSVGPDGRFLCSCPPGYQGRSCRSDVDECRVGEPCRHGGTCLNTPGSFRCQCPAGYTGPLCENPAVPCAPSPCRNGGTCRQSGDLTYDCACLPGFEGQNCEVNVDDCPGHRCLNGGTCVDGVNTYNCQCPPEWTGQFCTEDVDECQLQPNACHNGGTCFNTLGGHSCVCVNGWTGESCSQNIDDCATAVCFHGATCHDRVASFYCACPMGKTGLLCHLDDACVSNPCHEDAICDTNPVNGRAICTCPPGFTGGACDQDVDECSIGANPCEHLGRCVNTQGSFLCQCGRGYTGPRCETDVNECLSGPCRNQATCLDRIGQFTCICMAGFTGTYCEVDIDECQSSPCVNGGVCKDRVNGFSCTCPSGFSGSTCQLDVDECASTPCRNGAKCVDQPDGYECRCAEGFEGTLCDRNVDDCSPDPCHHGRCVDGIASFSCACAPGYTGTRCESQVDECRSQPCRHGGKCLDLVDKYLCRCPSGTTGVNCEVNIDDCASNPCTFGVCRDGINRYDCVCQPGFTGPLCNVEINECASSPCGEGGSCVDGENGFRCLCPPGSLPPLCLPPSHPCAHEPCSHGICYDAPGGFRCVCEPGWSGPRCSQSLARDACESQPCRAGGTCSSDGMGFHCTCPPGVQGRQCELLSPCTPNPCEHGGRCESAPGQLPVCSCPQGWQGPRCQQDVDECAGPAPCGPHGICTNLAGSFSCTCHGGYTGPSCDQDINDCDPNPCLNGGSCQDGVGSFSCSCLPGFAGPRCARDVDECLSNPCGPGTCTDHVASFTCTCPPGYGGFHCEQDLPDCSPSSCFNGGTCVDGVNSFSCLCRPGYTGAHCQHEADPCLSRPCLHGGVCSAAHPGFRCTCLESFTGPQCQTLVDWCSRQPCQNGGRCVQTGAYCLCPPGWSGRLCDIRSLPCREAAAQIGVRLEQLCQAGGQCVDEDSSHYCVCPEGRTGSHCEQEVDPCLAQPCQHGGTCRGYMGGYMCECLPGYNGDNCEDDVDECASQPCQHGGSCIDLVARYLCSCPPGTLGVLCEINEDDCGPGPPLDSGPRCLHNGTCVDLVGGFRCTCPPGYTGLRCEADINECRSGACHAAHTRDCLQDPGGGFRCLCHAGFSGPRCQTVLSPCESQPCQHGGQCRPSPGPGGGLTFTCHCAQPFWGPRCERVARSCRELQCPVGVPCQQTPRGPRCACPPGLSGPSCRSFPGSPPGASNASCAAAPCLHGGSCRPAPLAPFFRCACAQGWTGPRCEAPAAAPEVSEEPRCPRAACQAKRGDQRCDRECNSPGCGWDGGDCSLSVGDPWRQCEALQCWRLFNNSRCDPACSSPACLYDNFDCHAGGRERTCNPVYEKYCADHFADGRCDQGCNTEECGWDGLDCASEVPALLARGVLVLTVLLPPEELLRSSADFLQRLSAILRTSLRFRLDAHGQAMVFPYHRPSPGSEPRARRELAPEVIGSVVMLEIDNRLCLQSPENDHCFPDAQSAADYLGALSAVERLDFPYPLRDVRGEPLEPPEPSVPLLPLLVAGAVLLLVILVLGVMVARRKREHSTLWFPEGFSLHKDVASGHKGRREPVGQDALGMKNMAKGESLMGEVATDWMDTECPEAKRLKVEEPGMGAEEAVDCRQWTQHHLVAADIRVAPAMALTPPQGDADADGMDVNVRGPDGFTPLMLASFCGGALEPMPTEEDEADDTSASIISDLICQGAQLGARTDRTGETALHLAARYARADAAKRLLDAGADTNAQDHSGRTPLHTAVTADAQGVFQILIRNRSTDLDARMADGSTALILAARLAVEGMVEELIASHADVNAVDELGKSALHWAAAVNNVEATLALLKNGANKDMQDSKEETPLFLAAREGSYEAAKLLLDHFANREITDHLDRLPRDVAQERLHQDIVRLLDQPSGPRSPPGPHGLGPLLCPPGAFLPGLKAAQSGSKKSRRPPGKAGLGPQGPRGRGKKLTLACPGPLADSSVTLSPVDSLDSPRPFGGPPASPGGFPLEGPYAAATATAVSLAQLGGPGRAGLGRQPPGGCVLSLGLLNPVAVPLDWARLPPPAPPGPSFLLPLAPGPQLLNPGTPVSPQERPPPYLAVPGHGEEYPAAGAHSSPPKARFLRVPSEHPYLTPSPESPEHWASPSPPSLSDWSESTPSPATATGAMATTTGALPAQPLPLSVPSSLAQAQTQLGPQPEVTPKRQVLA
# Fibroblast growth factor 10 (Homo sapiens), sequence (O15520 whole entry, looked up): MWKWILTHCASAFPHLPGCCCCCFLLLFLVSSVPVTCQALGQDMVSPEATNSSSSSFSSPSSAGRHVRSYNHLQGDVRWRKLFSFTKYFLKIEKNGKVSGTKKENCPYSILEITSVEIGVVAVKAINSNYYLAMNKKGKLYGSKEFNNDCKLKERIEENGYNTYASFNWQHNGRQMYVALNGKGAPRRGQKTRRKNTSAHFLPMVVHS
# Follistatin-related protein 3 (Homo sapiens), sequence (O95633 whole entry, looked up): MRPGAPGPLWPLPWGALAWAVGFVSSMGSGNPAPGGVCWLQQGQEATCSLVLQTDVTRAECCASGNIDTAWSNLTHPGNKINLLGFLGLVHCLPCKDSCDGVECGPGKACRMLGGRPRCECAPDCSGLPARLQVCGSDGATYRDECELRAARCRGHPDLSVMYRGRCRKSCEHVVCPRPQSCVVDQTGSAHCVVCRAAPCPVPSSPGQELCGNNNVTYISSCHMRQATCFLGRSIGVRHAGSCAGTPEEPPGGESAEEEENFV
# Epidermal growth factor receptor (Homo sapiens), sequence (P00533 whole entry, looked up): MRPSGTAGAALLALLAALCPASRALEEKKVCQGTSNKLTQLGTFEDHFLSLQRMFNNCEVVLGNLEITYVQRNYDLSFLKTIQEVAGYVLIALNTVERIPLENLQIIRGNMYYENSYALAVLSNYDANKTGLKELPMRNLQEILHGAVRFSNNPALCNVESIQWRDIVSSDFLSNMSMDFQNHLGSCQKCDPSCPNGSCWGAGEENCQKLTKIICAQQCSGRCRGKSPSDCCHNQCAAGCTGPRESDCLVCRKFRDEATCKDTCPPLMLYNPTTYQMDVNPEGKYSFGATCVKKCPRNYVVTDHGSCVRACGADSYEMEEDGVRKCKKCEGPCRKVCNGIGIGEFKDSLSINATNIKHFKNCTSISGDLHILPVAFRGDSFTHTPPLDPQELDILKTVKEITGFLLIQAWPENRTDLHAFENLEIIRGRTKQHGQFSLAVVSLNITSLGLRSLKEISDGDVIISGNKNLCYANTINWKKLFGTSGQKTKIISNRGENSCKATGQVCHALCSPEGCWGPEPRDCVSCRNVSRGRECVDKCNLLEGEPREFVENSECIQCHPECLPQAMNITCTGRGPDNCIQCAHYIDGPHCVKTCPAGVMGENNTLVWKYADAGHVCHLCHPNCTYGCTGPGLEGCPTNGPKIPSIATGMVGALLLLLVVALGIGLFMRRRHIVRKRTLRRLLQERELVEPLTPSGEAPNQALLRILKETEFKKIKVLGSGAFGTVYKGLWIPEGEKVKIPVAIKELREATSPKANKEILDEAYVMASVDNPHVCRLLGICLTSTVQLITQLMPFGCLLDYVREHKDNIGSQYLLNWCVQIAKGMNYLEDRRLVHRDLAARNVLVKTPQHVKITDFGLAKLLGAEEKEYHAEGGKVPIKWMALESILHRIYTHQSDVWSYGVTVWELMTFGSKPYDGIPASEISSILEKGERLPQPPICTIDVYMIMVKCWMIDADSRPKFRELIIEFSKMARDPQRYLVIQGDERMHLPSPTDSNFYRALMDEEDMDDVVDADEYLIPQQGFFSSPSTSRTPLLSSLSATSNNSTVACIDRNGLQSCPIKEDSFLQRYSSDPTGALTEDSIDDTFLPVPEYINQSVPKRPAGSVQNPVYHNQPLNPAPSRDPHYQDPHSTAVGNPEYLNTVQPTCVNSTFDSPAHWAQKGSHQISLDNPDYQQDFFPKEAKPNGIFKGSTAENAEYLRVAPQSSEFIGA
# Torsin-1A-interacting protein 2 (Homo sapiens), sequence (Q8NFQ8 whole entry, looked up): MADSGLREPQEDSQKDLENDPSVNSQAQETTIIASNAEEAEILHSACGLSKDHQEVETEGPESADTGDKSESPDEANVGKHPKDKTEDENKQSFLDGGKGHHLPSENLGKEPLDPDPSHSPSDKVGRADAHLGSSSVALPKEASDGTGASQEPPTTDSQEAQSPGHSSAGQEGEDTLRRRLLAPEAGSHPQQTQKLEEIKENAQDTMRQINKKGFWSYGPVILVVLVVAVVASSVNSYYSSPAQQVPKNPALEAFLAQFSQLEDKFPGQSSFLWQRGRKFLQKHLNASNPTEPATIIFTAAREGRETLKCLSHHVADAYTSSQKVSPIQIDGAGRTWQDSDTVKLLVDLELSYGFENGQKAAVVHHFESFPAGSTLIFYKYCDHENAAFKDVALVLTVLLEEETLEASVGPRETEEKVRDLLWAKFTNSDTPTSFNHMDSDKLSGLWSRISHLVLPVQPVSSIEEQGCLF
# Dickkopf-related protein 1 (Homo sapiens), sequence (O94907 whole entry, looked up): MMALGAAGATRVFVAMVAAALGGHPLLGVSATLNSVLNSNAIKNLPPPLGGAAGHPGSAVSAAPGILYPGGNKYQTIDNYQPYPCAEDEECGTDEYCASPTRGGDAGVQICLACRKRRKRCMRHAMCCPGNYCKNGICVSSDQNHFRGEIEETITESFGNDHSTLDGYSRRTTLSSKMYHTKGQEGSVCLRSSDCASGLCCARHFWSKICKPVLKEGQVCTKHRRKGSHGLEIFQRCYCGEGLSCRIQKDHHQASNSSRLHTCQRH
SMILES,composite z-score [1],z-score [2],z-score [3],z-score [4],composite z-score [5],z-score [6],composite z-score [7],composite z-score [8],composite z-score [9],composite z-score [10],composite z-score [11],composite z-score [12],composite z-score [13],z-score [14],composite z-score [15],composite z-score [16],composite z-score [17],composite z-score [18],composite z-score [19],composite z-score [20]
COc1ccc([Si](C)(C)[C@@H]2[C@@H](CC(=O)N(CCO)Cc3ccccc3)O[C@]3(C(=O)N(Cc4ccc(I)cc4)c4ccccc43)[C@H]2C)cc1,1.55,0.383 (inactive),1.53 (inactive),2.57 (inactive),-0.0159,1.26 (inactive),0.408,1.63,1.12,0.338,0.625,0.346,0.351,-2.35 (inactive),1.1,0.301,1.03,1.37,1.2,1.58
[N-]=[N+]=Nc1ccccc1[C@@H]1OC(c2ccc(OCCCO)cc2)=N[C@]1(Cc1ccccc1)C(=O)NCCN1CCOCC1,0.547,-0.312 (inactive),-1.36 (inactive),0.152 (inactive),3.51,0.382 (inactive),0.0787,0.762,1.09,-0.0106,0.669,0.652,0.825,-0.299 (inactive),1.1,0.774,-0.04,0.952,-0.326,0.33
C=CCC(OC(C)=O)[C@@H]1[C@@H](N(Cc2cccc3ccccc23)C(=O)c2ccc(-c3ccccc3)cc2)c2cc(OCCCO)ccc2N1C(=O)Cc1ccc2ccccc2c1 (stereo not given in full),0.157,-0.616 (inactive),0.072 (inactive),-0.26 (inactive),0.893,-0.741 (inactive),-0.145,-0.109,0.397,-0.112,-0.121,-0.0459,0.428,-1.08 (inactive),-0.179,-0.328,-0.0303,0.228,-0.624,0.45
COCCOC(=O)N1C(=O)[C@@]2(c3ccccc31)[C@H](C(=O)N1CCN(c3ncccn3)CC1)[C@H]1C(=O)O[C@H](c3ccccc3)[C@H](c3ccccc3)N1[C@@H]2c1ccccc1OCCO,1.49,1.13 (inactive),0.185 (inactive),7.39 (inactive),2.61,1.97 (inactive),-0.0366,1.18,1.07,-0.067,1.33,-0.0994,-0.41,-1.05 (inactive),1.17,1.31,0.575,1.15,0.778,0.888
C=C(COC)C(=O)CC[C@@H](OC(=O)c1ccccc1-c1ccccc1C(=O)O)c1ccc(OCCO)cc1,1.39,-0.656 (inactive),-0.943 (inactive),-0.856 (inactive),0.886,0.315 (inactive),-0.0341,1.26,0.505,-0.139,0.398,-0.321,0.0721,0.833 (inactive),0.983,-0.278,-0.487,0.684,0.0668,1.08
CC(C)N1C(=O)c2ccccc2[C@@H](C(=O)NCC(F)(F)F)[C@@H]1c1ccc(CO)cc1,-0.57,0.125 (inactive),-0.637 (inactive),0.0898 (inactive),0.952,-0.199 (inactive),-0.117,0.157,-0.59,-0.123,0.861,-0.0674,0.53,0.655 (inactive),-0.746,-0.871,-0.318,-0.464,-0.459,0.935
CC[C@@H]1C=C(C(=O)O)[C@H](c2ccc(OC)cc2)N1S(=O)(=O)c1ccc(C)cc1,-0.222,-0.639 (inactive),0.211 (inactive),-0.113 (inactive),2.15,-1.04 (inactive),-0.0491,-0.199,0.624,-0.0828,1.05,-0.0814,0.118,0.603 (inactive),-0.0657,-1.06,-0.675,0.0479,-0.188,0.615
COCC(=C=CC[C@H](O)c1ccccc1OCCO)C[C@H](O)COCc1ccccc1,1.55,-0.16 (inactive),-1.15 (inactive),-0.619 (inactive),2.71,-0.111 (inactive),-0.0113,0.513,0.271,0.312,1.54,0.132,-0.316,-0.111 (inactive),1.49,0.342,0.335,0.3,-0.06,0.627
C=CCC(OC(C)=O)[C@@H]1[C@@H](N(Cc2cc3ccccc3o2)C(=O)Cc2ccc(OC)cc2)c2cc(OCCCO)ccc2N1C(=O)c1ccc2ccccc2n1 (stereo not given in full),0.404,-0.256 (inactive),-0.844 (inactive),0.292 (inactive),0.295,1.03 (inactive),0.0478,0.356,0.0707,0.0453,0.0682,0.0671,0.393,-0.536 (inactive),0.116,0.0115,0.357,0.367,0.0467,1.42
CCCC[C@H]1OB(O)C[C@H]2C1=C(COc1ccccc1)C[C@H]1C(=O)C=CC(=O)[C@H]12,1.07,0.426 (inactive),-3.31 (inactive),-0.241 (inactive),0.258,1.78 (inactive),-0.377,0.592,1.03,-0.0007,0.268,1.07,-0.56,-0.171 (inactive),0.638,0.474,0.286,1.02,0.966,0.825
CCC(CC)C(O)C1C=CC2C(=O)N(c3ccccc3)C(=O)C2N1Nc1ccccc1F (stereo not given),0.203,0.175 (inactive),0.44 (inactive),-0.0875 (inactive),3.23,-0.636 (inactive),0.172,-0.19,0.78,-0.04,1.17,0.373,0.481,-0.115 (inactive),0.412,0.554,0.0005,0.226,-0.445,0.704
COc1ccc(NN2C(C(O)c3ccc(I)cc3)C=CC3C(=O)N(C4CCCCC4)C(=O)C32)cc1 (stereo not given),1.55,0.147 (inactive),1.26 (inactive),0.801 (inactive),3.04,-0.0155 (inactive),0.109,0.715,1.03,0.257,0.404,0.519,0.792,0.293 (inactive),1.33,1.31,0.479,1.46,0.0284,0.504
NC(=O)N1C(=O)C2C(C1=O)C1C=C(CCCO)C2C(C2CC2)N1Cc1sc2ccccc2c1Cl (stereo not given),1.56,-0.425 (inactive),-2.48 (inactive),-1.63 (inactive),2.14,0.792 (inactive),0.0819,0.355,1.13,-0.0697,0.903,-0.129,0.256,1.01 (inactive),1.15,1.09,-0.271,0.808,0.158,0.303
CCCC=C(CCC)[C@@H](NC(=O)c1ccc(C(F)(F)F)cc1)c1ccc(C(F)(F)F)cc1,1.41,1.13 (inactive),1.17 (inactive),1.23 (inactive),3.26,-0.35 (inactive),0.315,-0.0005,1.11,0.208,0.654,0.73,1.09,-3.17 (inactive),0.793,1.13,-0.254,0.468,-0.906,0.932
CC(C)C(=C=CC[C@H](O)c1ccccc1OCCO)C[C@H](O)c1cc(Cl)cc(Cl)c1O,1.55,-0.088 (inactive),-2.34 (inactive),-0.16 (inactive),2.71,-0.0708 (inactive),-0.226,0.811,1.03,0.0284,1.25,-0.0965,-0.13,-0.605 (inactive),1.11,0.579,-0.172,0.588,-0.0053,0.149
[N-]=[N+]=Nc1ccccc1C[C@@]1(C(=O)NCC(O)CO)N=C(c2ccc(OCCCO)cc2)O[C@@H]1c1ccccc1 (stereo not given in full),0.376,-0.558 (inactive),-1.09 (inactive),-1.31 (inactive),2.81,0.883 (inactive),-0.0021,-0.264,-0.405,-0.151,0.973,0.262,0.9,-0.0949 (inactive),-0.134,0.119,-1.16,-0.932,-1.17,0.0121
CC1CC/C=C\[C@H]2OC34C=CCN(c5ccc6ccccc6c5)C(=O)[C@H]3N(C(C)CO)C(=O)[C@@H]4C2C(=O)O1 (stereo not given in full),0.541,0.612 (inactive),-0.197 (inactive),0.407 (inactive),-0.172,-0.312 (inactive),-0.244,-1.1,-0.0196,-0.252,1.38,-0.087,0.404,0.0493 (inactive),-0.83,-1.36,-0.975,-1.04,-0.591,0.265
CN(C)CCCNC(=O)[C@@]1(Cc2ccccc2I)c2ccccc2C(=O)N(C2CCCCC2)[C@H]1c1ccc(CO)cc1,1.55,0.273 (inactive),-19.5 (active),-2.99 (inactive),2.34,0.0304 (inactive),0.446,0.27,0.953,0.123,0.856,1.13,0.532,-4.61 (inactive),0.269,1.03,0.0863,0.383,0.183,1.32
O=C1NC(=O)C2C1C=CC(C(O)c1ccc(B(O)O)cc1)N2Nc1ccc(Cl)cc1Cl (stereo not given),-0.201,1.33 (inactive),-0.229 (inactive),0.715 (inactive),1.71,-0.758 (inactive),0.126,-0.255,0.287,-0.0238,0.46,0.704,0.326,0.379 (inactive),0.0671,-0.0838,-0.174,0.317,-0.414,0.948
